Assay results published in PubChem BioAssay (NCI).
The panel holds about 83,000 compounds, 20% with a hit somewhere; the sample as a whole holds those more often.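 For each line, cells grew in 96-well plates with the test compound present at a single concentration for 48 hours.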 Active and inactive are the calls of the source. Rule for the calls: active = growth percent below 10; inactive = the rest.

How the values were obtained:
Test in all cases: NCI-60 one-dose screen, 48 h (100 = growth as untreated, 0 = no growth, -100 = all killed)
Settings in all cases: 10 µM unless noted
HCT-15 colon = test system: HCT-15 colon
HT29 colon = test system: HT29 colon
SNB-75 CNS = test system: SNB-75 CNS
SNB-19 CNS = test system: SNB-19 CNS
U251 CNS = test system: U251 CNS
PC-3 prostate = test system: PC-3 prostate
SK-MEL-5 melanoma = test system: SK-MEL-5 melanoma
UACC-62 melanoma = test system: UACC-62 melanoma
LOX IMVI melanoma = test system: LOX IMVI melanoma
SK-MEL-28 melanoma = test system: SK-MEL-28 melanoma

Measured: growth

COC(=O)Nc1ccc(NC(=O)OC)cc1
inactive: HCT-15 colon 108% | HT29 colon 98.4% | SNB-75 CNS 80% | SNB-19 CNS 103% | U251 CNS 99.1% | PC-3 prostate 77.7% | SK-MEL-5 melanoma 99.1% | UACC-62 melanoma 103% | LOX IMVI melanoma 99% | SK-MEL-28 melanoma 116%

c1ccc(Cn2nc3c(c2-c2ccccc2)-c2oncc2CC3)cc1
inactive: HCT-15 colon 99.3% | HT29 colon 96.3% | SNB-75 CNS 84.6% | SNB-19 CNS 102% | U251 CNS 87.9% | PC-3 prostate 68.5% | SK-MEL-5 melanoma 84.8% | UACC-62 melanoma 76.2% | LOX IMVI melanoma 90.2% | SK-MEL-28 melanoma 94.4%

CN(C)C(=O)OCc1nc2c(N3CCOCC3)nc(-c3ccccc3)nc2n1C
inactive: SNB-19 CNS 13.9%
active: HCT-15 colon -38.6% | HT29 colon -53.7% | SNB-75 CNS -87.2% | U251 CNS -57.2% | PC-3 prostate -65.2% | SK-MEL-5 melanoma -95.7% | UACC-62 melanoma -92% | LOX IMVI melanoma -84.7% | SK-MEL-28 melanoma -95.4%

N/C(=N\N=C\c1cc2ccccc2[nH]1)N/N=C/c1cc2ccccc2[nH]1
inactive: HCT-15 colon 93.5% | HT29 colon 95.7% | SNB-75 CNS 85.9% | SNB-19 CNS 97.6% | U251 CNS 101% | PC-3 prostate 89.3% | SK-MEL-5 melanoma 84.9% | UACC-62 melanoma 99.2% | LOX IMVI melanoma 98.4% | SK-MEL-28 melanoma 103%

COc1ccccc1/C=C1\Oc2cc(OCCCN3CCCC3)ccc2C1=O
inactive: HCT-15 colon 77.7% | HT29 colon 16.4% | SNB-75 CNS 83.5% | SNB-19 CNS 91.2% | U251 CNS 76.5% | PC-3 prostate 85.8% | SK-MEL-5 melanoma 79.8% | UACC-62 melanoma 95.6% | LOX IMVI melanoma 75.8% | SK-MEL-28 melanoma 91.9%

CC(=O)OCC(=O)[C@@]1(O)CC[C@H]2[C@@H]3CC(=C(Br)Br)C4=CC(=O)CC[C@]4(C)[C@H]3C(=O)C[C@@]21C
inactive: HCT-15 colon 94.4% | HT29 colon 92.1% | SNB-75 CNS 81.2% | SNB-19 CNS 92.6% | U251 CNS 82.9% | PC-3 prostate 76.1% | SK-MEL-5 melanoma 95.2% | UACC-62 melanoma 82.5% | LOX IMVI melanoma 97.3% | SK-MEL-28 melanoma 102%

COc1nccnn1
inactive: HCT-15 colon 98.1% | HT29 colon 97.8% | SNB-75 CNS 96.5% | SNB-19 CNS 91.2% | U251 CNS 100% | PC-3 prostate 87.1% | SK-MEL-5 melanoma 104% | UACC-62 melanoma 98.9% | LOX IMVI melanoma 94.9% | SK-MEL-28 melanoma 102%

O=C(CCN1CCCC1)Nc1ccc2c(NCc3ccc(F)cc3)c3ccccc3nc2c1
active: HT29 colon 0.774% | SNB-75 CNS -11% | SNB-19 CNS 4.86% | U251 CNS -39.3% | PC-3 prostate -17% | UACC-62 melanoma 1.75% | LOX IMVI melanoma -74%
inactive: HCT-15 colon 14.3% | SK-MEL-5 melanoma 30.5% | SK-MEL-28 melanoma 30.5%

C#Cc1cccc(NC(=O)Nc2cccc(N=C=S)c2)c1
inactive: HCT-15 colon 105% [8.25 µM] | HT29 colon 113% [8.25 µM] | SNB-75 CNS 89.3% [8.25 µM] | SNB-19 CNS 96.6% [8.25 µM] | U251 CNS 96.9% [8.25 µM] | PC-3 prostate 94.6% [8.25 µM] | SK-MEL-5 melanoma 95.7% [8.25 µM] | UACC-62 melanoma 89.4% [8.25 µM] | LOX IMVI melanoma 102% [8.25 µM] | SK-MEL-28 melanoma 103% [8.25 µM]

C=C(C)[C@@H]1CC[C@]2(C(=O)NCCCN(CCC#N)CCC#N)CC[C@]3(C)[C@H](CC[C@@H]4[C@@]5(C)CCC(=O)C(C)(C)[C@@H]5CC[C@]43C)[C@@H]12
inactive: HCT-15 colon 101% | HT29 colon 99.1% | SNB-75 CNS 92% | SNB-19 CNS 98.9% | U251 CNS 94.1% | PC-3 prostate 94.4% | SK-MEL-5 melanoma 102% | UACC-62 melanoma 99.6% | LOX IMVI melanoma 101% | SK-MEL-28 melanoma 107%

COc1cccc(NC(=O)c2cccc(-c3cc(=O)c4c(OC)c(OC)c(OC)cc4o3)c2)c1
inactive: HCT-15 colon 54.7% | HT29 colon 50.8% | SNB-75 CNS 89.8% | SNB-19 CNS 82.5% | U251 CNS 62.1% | PC-3 prostate 57.1% | SK-MEL-5 melanoma 63.9% | UACC-62 melanoma 62.1% | LOX IMVI melanoma 49.9% | SK-MEL-28 melanoma 73.4%

O=C1Nc2ccccc2/C1=C\c1cccc(/C=C2/C(=O)Nc3ccccc32)n1
active: HCT-15 colon -81.3% | HT29 colon 2.35% | SNB-75 CNS -71.5% | SNB-19 CNS -82.7% | U251 CNS -98.1% | PC-3 prostate -28% | SK-MEL-5 melanoma -99.1% | UACC-62 melanoma -67.3% | LOX IMVI melanoma -88.2% | SK-MEL-28 melanoma -88.8%

Clc1ccc(N2N=C(c3cccc(Nc4ccncc4)c3)CC2c2ccc(Br)cc2)cc1 (stereo not given)
active: HCT-15 colon -74.7% | HT29 colon -2.76% | U251 CNS -41.5% | LOX IMVI melanoma -96% | SK-MEL-28 melanoma -85.5%
inactive: SNB-75 CNS 79.2% | SNB-19 CNS 80.8% | PC-3 prostate 22% | SK-MEL-5 melanoma 68.6% | UACC-62 melanoma 101%

O=C(N=Nc1c(O)[nH]c2ccc(F)cc12)c1cc2ccccc2[nH]1
inactive: HCT-15 colon 96% | HT29 colon 109% | SNB-75 CNS 99.6% | SNB-19 CNS 97.7% | U251 CNS 94.7% | PC-3 prostate 103% | SK-MEL-5 melanoma 99.7% | UACC-62 melanoma 96.1% | LOX IMVI melanoma 97.3% | SK-MEL-28 melanoma 110%

NC(=O)c1cccc(-n2ccc3cc(NC(=O)Nc4cc(C(F)(F)F)cc(C(F)(F)F)c4)ccc32)n1
inactive: HCT-15 colon 37.1% | HT29 colon 52.6% | SNB-75 CNS 41% | SNB-19 CNS 42% | U251 CNS 36.7% | PC-3 prostate 32.4% | SK-MEL-5 melanoma 69% | UACC-62 melanoma 52.9% | LOX IMVI melanoma 50.9% | SK-MEL-28 melanoma 69.3%

CCn1cc(C2NC(=O)c3ccccc3N2)c2cccc(C)c21 (stereo not given)
active: HT29 colon -22.9% | SNB-75 CNS -26.9% | U251 CNS 3.94%
inactive: HCT-15 colon 18.6% | SNB-19 CNS 32.9% | PC-3 prostate 22% | SK-MEL-5 melanoma 16.8% | UACC-62 melanoma 27.6% | LOX IMVI melanoma 29.2% | SK-MEL-28 melanoma 56.5%

CCNC(=O)c1[nH]cc(-c2ccc(OC)cc2)c1-c1cc(OC)c(OC)c(OC)c1
inactive: HCT-15 colon 35.7% | HT29 colon 14.7% | SNB-19 CNS 55.2% | U251 CNS 55.5% | PC-3 prostate 28.8% | SK-MEL-5 melanoma 16% | UACC-62 melanoma 27% | LOX IMVI melanoma 44.5% | SK-MEL-28 melanoma 56.7%
active: SNB-75 CNS -6.81%

Clc1cc(Cl)cc(N2N=C(c3cccc(Nc4ccncc4)c3)CC2c2ccccc2)c1 (stereo not given)
inactive: SNB-75 CNS 77.4% | SNB-19 CNS 88.9% | PC-3 prostate 49.4% | SK-MEL-5 melanoma 79.9% | UACC-62 melanoma 99% | SK-MEL-28 melanoma 11%
active: HCT-15 colon -71.9% | HT29 colon 1.2% | U251 CNS -31.3% | LOX IMVI melanoma -81.2%

c1ccc(C2CC(c3cccc(Nc4ccncc4)c3)=NN2c2ccccc2)cc1 (stereo not given)
inactive: SNB-75 CNS 77.3% | SNB-19 CNS 89.1% | U251 CNS 25.6% | PC-3 prostate 54.5% | SK-MEL-5 melanoma 75.3% | UACC-62 melanoma 96.8% | LOX IMVI melanoma 43.7%
active: HCT-15 colon -15.7% | HT29 colon 1.62% | SK-MEL-28 melanoma -56.2%

CCN(CC)S(=O)(=O)c1cccc([N+](=O)[O-])c1
inactive: HCT-15 colon 107% | HT29 colon 88.4% | SNB-75 CNS 79.9% | SNB-19 CNS 103% | U251 CNS 88.9% | PC-3 prostate 75.4% | SK-MEL-5 melanoma 97.9% | UACC-62 melanoma 102% | LOX IMVI melanoma 97.6% | SK-MEL-28 melanoma 108%

COc1cc(CCNc2nc3cc(N)cc(N)c3nc2-c2ccccc2)cc(OC)c1
active: HT29 colon 5.3% | U251 CNS -80.3% | PC-3 prostate 4.03% | SK-MEL-5 melanoma -91.7% | UACC-62 melanoma -22.3% | LOX IMVI melanoma -79.7% | SK-MEL-28 melanoma -12.2%
inactive: HCT-15 colon 69.7% | SNB-75 CNS 39.9% | SNB-19 CNS 12.9%

O=S(=O)(NCCNc1nccc(-c2c(-c3ccc(F)c(O)c3)nc3occn23)n1)c1ccccc1
inactive: HCT-15 colon 76.6% | HT29 colon 61.5% | SNB-75 CNS 71.9% | SNB-19 CNS 73.8% | U251 CNS 60.4% | PC-3 prostate 55.8% | SK-MEL-5 melanoma 22.8% | LOX IMVI melanoma 33.7% | SK-MEL-28 melanoma 27.3%
active: UACC-62 melanoma 6.23%

CNC(=O)c1c(NC(=O)c2ccc(C(C)C)cc2)sc2c(CN(C)C)c(O)ccc12
inactive: HCT-15 colon 14.2% | HT29 colon 87.1% | SNB-75 CNS 98.1% | SNB-19 CNS 103% | U251 CNS 81.7% | PC-3 prostate 79.4% | SK-MEL-5 melanoma 96% | UACC-62 melanoma 99.9% | LOX IMVI melanoma 57.3% | SK-MEL-28 melanoma 94.5%

COc1ccc(-c2nc(N/N=C/c3c[nH]c4ccccc34)nc(N3CCOCC3)c2C#N)cc1
inactive: HCT-15 colon 44.1% | HT29 colon 51.4% | SNB-75 CNS 61.6% | SNB-19 CNS 109% | U251 CNS 58.7% | PC-3 prostate 74.3% | SK-MEL-5 melanoma 101% | UACC-62 melanoma 106% | LOX IMVI melanoma 102% | SK-MEL-28 melanoma 41.3%
